Laboratory results published in PubChem BioAssay AID1159580 (chemical genetic matrix, 2015).
“And” between values parts separate entries of the source, which are not always exact repeats. Equal values may be shown once. Among all 5,500 compounds or so, about 2,000 (36%) were called active. Not shown: some 18% with an inconclusive outcome. Cut-off read from the data, not from the text of the source: active = normalized growth mostly below about 0.91 (no sharp cut-off); inconclusive = no clear call, values can overlap the other calls; inactive = mostly above about 0.92. The list shows a part of the results.

Experiment: chemical genetic growth profiling, strain panel (AID 1159580);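 note: tested at 20 µM; growth read once vehicle control cultures reached saturation at 30 °C; 1 = growth at the plate median or of vehicle wells; lower values mean less growth of the strain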
Details: S. cerevisiae deletion strains, growth OD

Measured: normalized growth

CN1CCOC(c2ccccc2)c2ccccc2C1 (configuration not stated)
inactive: locus YAL013W, strain DEP1, active compounds read low 1.01 | locus YAL021C, strain ccr4, active compounds read low 0.949 | locus YAL026C, strain drs2, active compounds read low 0.969 | locus YAL030W, strain snc1, active compounds read low 0.976 | locus YBL061C, strain skt5, active compounds read low 0.979 | locus YBR009C, strain hhf1, active compounds read low 0.984 | locus YBR021W, strain FUR4, active compounds read low 1.07 | locus YBR023C, strain chs3, active compounds read low 0.974 | locus YBR171W, strain sec66, active compounds read low 0.976 | locus YBR229C, strain ROT2, active compounds read low 1 | locus YBR231C, strain swc5, active compounds read low 0.977 | locus YBR279W, strain paf1, active compounds read low 0.975 | locus YCL011C, strain gbp2, active compounds read low 0.966 | locus YCL016C, strain dcc1, active compounds read low 1 | locus YCL029C, strain bik1, active compounds read low 1.04 | locus YCL061C, strain MRC1, active compounds read low 0.979 | locus YCL069W, strain vba3, active compounds read low 0.984 | locus YCR088W, strain abp1, active compounds read low 0.973 | locus YDL005C, strain med2, active compounds read low 0.979 | locus YDL035C, strain GPR1, active compounds read low 1 | locus YDL040C, strain nat1, active compounds read low 0.967 | locus YDL074C, strain BRE1, active compounds read low 1.05 | locus YDL101C, strain DUN1, active compounds read low 1.02 | locus YDL134C, strain PPH21, active compounds read low 1 | locus YDL185W, strain tfp1, active compounds read low 1.02 | locus YDL192W, strain arf1, active compounds read low 1.02 | locus YDR001C, strain nth1, active compounds read low 0.974 | locus YDR069C, strain doa4, active compounds read low 0.91 | locus YDR101C, strain arx1, active compounds read low 1.01 | locus YDR137W, strain rgp1, active compounds read low 0.988 | locus YDR150W, strain NUM1, active compounds read low 0.992 | locus YDR159W, strain sac3, active compounds read low 0.916 | locus YDR162C, strain NBP2, active compounds read low 1.01 | locus YDR195W, strain ref2 0.941 | locus YDR297W, strain sur2, active compounds read low 0.985 | locus YDR318W, strain mcm21, active compounds read low 1.03 | locus YDR334W, strain swr1, active compounds read low 0.917 | locus YDR335W, strain msn5, active compounds read low 0.995 | locus YDR388W, active compounds read low 1.02 | locus YDR392W, strain spt3, active compounds read low 0.987 | locus YDR502C, strain sam2, active compounds read low 1.01 | locus YEL003W, strain gim4, active compounds read low 0.989 | locus YEL037C, strain rad23, active compounds read low 0.985 | locus YEL061C, strain CIN8 (second series), active compounds read low 0.971 | locus YEL061C, strain CIN8, active compounds read low 1 | locus YER015W, strain faa2, active compounds read low 0.992 | locus YER016W, strain bim1, active compounds read low 0.975 | locus YER110C, active compounds read low 1.02 | locus YER111C, strain swi4, active compounds read low 0.971 | locus YER155C, strain BEM2 (second series), active compounds read low 1.01 | locus YER155C, strain BEM2, active compounds read low 1.01 | locus YER167W, strain BCK2, active compounds read low 1.01 | locus YFR010W, strain ubp6, active compounds read low 0.966 | locus YGL078C, strain dbp3, active compounds read low 1.02 | locus YGL086W, strain mad1, active compounds read low 0.998 | locus YGL167C, strain pmr1, active compounds read low 0.981 | locus YGL173C, strain kem1, active compounds read low 0.958 | locus YGL227W, strain vid30, active compounds read low 0.951 | locus YGL240W, strain doc1, active compounds read low 0.977 | locus YGL248W, strain PDE1, active compounds read low 1.01 | locus YGL253W, strain hxk2, active compounds read low 0.963 | locus YGR078C, strain PAC10, active compounds read low 1.02 | locus YGR135W, strain pre9, active compounds read low 1.02 | locus YGR229C, strain SMI1, active compounds read low 0.987 | locus YGR252W, strain gcn5, active compounds read low 0.997 | locus YHR013C, strain ard1, active compounds read low 0.992 | locus YHR027C, strain rpn1, active compounds read low 0.98 | locus YHR030C, strain SLT2, active compounds read low 1 and 0.998 | locus YHR079C, strain IRE1 (second series), active compounds read low 1.02 | locus YHR079C, strain IRE1, active compounds read low 0.985 | locus YHR094C, strain hxt1, active compounds read low 1.01 | locus YHR129C, strain ARP1, active compounds read low 1.01 | locus YHR142W, strain chs7, active compounds read low 0.963 | locus YHR200W, strain rpn10, active compounds read low 1.02 | locus YIL066C, strain RNR3, active compounds read low 1.01 | locus YIL073C, strain SPO22, active compounds read low 1.06 | locus YIL125W, strain kgd1, active compounds read low 1.01 | locus YIR030C, strain dcg1, active compounds read low 1.02 | locus YJL092W, strain hpr5, active compounds read low 0.986 | locus YJL095W, strain BCK1 (second series), active compounds read low 0.975 | locus YJL095W, strain BCK1, active compounds read low 1.02 and 0.995 | locus YJL115W, strain asf1, active compounds read low 0.949 | locus YJL129C, strain trk1, active compounds read low 0.968 | locus YJL134W, strain LCB3, active compounds read low 1 | locus YJL154C, strain vps35, active compounds read low 0.95 | locus YJL164C, strain tpk1, active compounds read low 0.984 | locus YJL166W, strain qcr8, active compounds read low 0.968 | locus YJL168C, strain set2, active compounds read low 1.02 | locus YJL187C, strain SWE1 (second series), active compounds read low 1.02 | locus YJL187C, strain SWE1, active compounds read low 0.985 | locus YJR043C, strain POL32, active compounds read low 1.03 | locus YJR066W, strain TOR1, active compounds read low 0.945
